Pf growth 48h = Primary qHTS for delayed death inhibitors of the malarial parasite plastid, 48 hour incubation. P. falciparum luciferase growth in erythrocytes, 48 h. Potency, µM (series often up to 28.7 µM), for inactives: top-dose activity change, negative = inhibition, usual class: inhibitors. 5.9% of 310,000 active; note: potency is the fitted concentration of half-maximal effect; % is set by controls: 0 for no effect and ±100 for the full control effect
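Luciferase-expressing P. falciparum in infected erythrocytes (2% hematocrit, 0.1% parasitemia final) in RPMI 1640/0.5% Albumax were exposed to compound for 48 hours at 37 C, 5% CO2; growth read as luminescence.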
Pf growth 96h = Primary qHTS for delayed death inhibitors of the malarial parasite plastid, 96 hour incubation; P. falciparum luciferase reporter growth, 96 h; Potency, µM (highest dose often 28.7 µM), inactives show at the highest dose activity change, negative = inhibition, hits mostly inhibitors; 6.9% of 320,000 active; AID 504834, 2011; note: potency is the fitted concentration of half-maximal effect; % is set by controls: 0 for no effect and ±100 for the full control effect
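Two parasite generations (96 h, 37 C, 5% CO2) of compound exposure in infected erythrocytes (0.05% parasitemia, 2% hematocrit). Luciferase-reporter P. falciparum; decreased luminescence indicates inhibited growth, aimed at apicoplast-acting delayed death.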
SARS PLP yeast = qHTS of Yeast-based Assay for SARS-CoV PLP. S. cerevisiae expressing SARS-CoV PLpro, growth rescue. Potency, µM (titrated, usually from 32.9 µM), inactives show at the highest dose activity, positive = growth rescue, usual class: activators. 0.19% of 330,000 active. AID 485353, 2010; calls by dose curve; note: potency is the fitted concentration of half-maximal effect; 0% is about no effect; nearly all actives have a fitted effect of over 55% in size
Shiga toxin inh = A qHTS for Small Molecule Inhibitors of Shiga Toxin; Vero cells, Shiga toxin protein synthesis inhibition reporter; inhibition, % at 38.7 µM; 9.2% of 290,000 active; in the data active = inhibition mostly above about 28%, no sharp cut-off; inactive = mostly below about 43%; note: 0% is about no effect
Cycloheximide cs = Cycloheximide Counterscreen for Small Molecule Inhibitors of Shiga Toxin; cell reporter, cycloheximide protein synthesis inhibition counterscreen; 12% of 300,000 active; max response, %; in the data active = max response mostly above about 13%, no sharp cut-off; inactive = mostly below about 14%; note: read at 38.3 µM for the half of the compounds with a filed dose; 0% is about no effect
NS1 function inh = qHTS Assay for Inhibitors of Influenza NS1 Protein Function; Potency, µM (doses to about 46.1 µM), inactives show at the top dose activity, positive = more growth; 0.4% of 270,000 active; AID 2326, 2010; calls by dose curve; note: potency is the fitted concentration of half-maximal effect; actives are rising curves; nearly all actives have a fitted effect of over 50% in size
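Growth recovery, yeast-based: influenza A NS1 expressed in S. cerevisiae causes slow growth, and suppressors are detected by OD600. The parent strain without NS1 is used as positive control.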
* = called active by the depositor; [ ] = remark or other dose. Hits are enriched below; roughly 21% of the tested compounds scored in any of these assays. Unless noted, calls come from the whole dose curve; as a rule, active = well fitted inhibition curve with a large enough effect; inconclusive = small, poorly fitted or top-dose-only effect, or another doubt; inactive = no such curve, though single readings can be large or run the other way.

How did C=CCn1c(=NC(=O)c2ccco2)sc2cc(C(=O)OCC)ccc21 do in these assays?
Pf growth 48h: 15%; Pf growth 96h: 6.6µM*; SARS PLP yeast: 7%; Shiga toxin inh: -5; Cycloheximide cs: 3; NS1 function inh: 9%

How did CC(=O)c1cccc(NC(=O)NNC(=O)c2ccc3ccccc3c2)c1 do in these assays?
Pf growth 48h: 19%; Pf growth 96h: inconclusive; SARS PLP yeast: -2%; Shiga toxin inh: -5; Cycloheximide cs: 1; NS1 function inh: 7%

Results for CC(C)C(NC(=O)c1c(F)cccc1F)C(=O)NCc1ccc(S(=O)(=O)N2CCOCC2)cc1 (stereo not drawn) ?
Pf growth 48h: inconclusive; Pf growth 96h: 5%; SARS PLP yeast: 3%

What do the screens show for `CC(C)c1ccc(NC(=O)Cn2nnc(C(=O)NCc3ccc4c(c3)OCO4)c2N)cc1`?
Pf growth 48h: -17%; Pf growth 96h: 9.3µM*; SARS PLP yeast: 4%; Shiga toxin inh: 1; Cycloheximide cs: 12; NS1 function inh: 6%

How did Cc1ccccc1NC(=O)c1ccc(NC(=O)C2CC(=O)OC23CCCCC3)cc1 (stereo not drawn) do in these assays?
Pf growth 48h: 13µM*; Pf growth 96h: 27%; SARS PLP yeast: 1%; Shiga toxin inh: -8; Cycloheximide cs: -1; NS1 function inh: -4%

How did Cc1ccc2nc3ccc(N4CCCC4)nn3c(=O)c2c1 do in these assays?
Pf growth 48h: 171%; Pf growth 96h: 4.7µM*; SARS PLP yeast: -8%; Shiga toxin inh: 63; Cycloheximide cs: 35*; NS1 function inh: -3%

What do the screens show for `Cc1cccc(N2CCN(S(=O)(=O)c3ccc4c(c3)n(C)c(=O)c(=O)n4C)CC2C)c1` (stereo not drawn)?
Pf growth 48h: 36%; SARS PLP yeast: 3%; Shiga toxin inh: -10; Cycloheximide cs: -2; NS1 function inh: -1%

How did O=C(Nc1nc(-c2cccs2)cs1)c1ccc([N+](=O)[O-])o1 do in these assays?
Pf growth 48h: inconclusive; Pf growth 96h: inconclusive; SARS PLP yeast: -1%

What do the screens show for `Cc1c(N(C(=O)Nc2ccccc2)C2=NCC(C)S2)c(=O)n(-c2ccccc2)n1C` (stereo not drawn)?
Pf growth 48h: 43%; Pf growth 96h: 43%; SARS PLP yeast: 8%; Shiga toxin inh: 35; Cycloheximide cs: 19; NS1 function inh: -9%

What do the screens show for `COC(=O)c1c(NC(C)=O)sc2c1CCCC2`?
Pf growth 48h: -8%; Pf growth 96h: inconclusive; SARS PLP yeast: -8%; Shiga toxin inh: -10; Cycloheximide cs: -5; NS1 function inh: -99%

Results for Clc1ccc2oc(SCc3cccnc3)nc2c1 ?
Pf growth 48h: 8%[0.00184 µM]; Pf growth 96h: 26%; SARS PLP yeast: -3%; Shiga toxin inh: 66*; Cycloheximide cs: 23*; NS1 function inh: -6%

What do the screens show for `Cc1nc(N2CCCCC2)c2c(C)c(C(=O)Nc3ccc4c(c3)OCCO4)sc2n1`?
Pf growth 48h: inconclusive; Pf growth 96h: -6%; SARS PLP yeast: -27%; Shiga toxin inh: 24; Cycloheximide cs: 17*; NS1 function inh: -4%

Results for CC(C)Cn1cnc2c1c(=O)[nH]c(=O)n2Cc1ccccc1 ?
Pf growth 48h: -8%; Pf growth 96h: inconclusive; SARS PLP yeast: 2%; Shiga toxin inh: -11; Cycloheximide cs: -3; NS1 function inh: -2%

How did COCCN(C(=S)Nc1ccc(OC)cc1)C1CCN(C(C)C)CC1 do in these assays?
Pf growth 48h: -4%; Pf growth 96h: 12µM*; SARS PLP yeast: 11%; Shiga toxin inh: -8; Cycloheximide cs: 5; NS1 function inh: -1%

What do the screens show for `COc1ccc(OC)c(C2=Nn3c(nnc3-c3cccc(OC)c3OC)SC2)c1`?
Shiga toxin inh: -6; Cycloheximide cs: -5

Results for CCOC(=O)N1CCC(N2CCCC(C(=O)c3cccc(OC)c3)C2)CC1 (stereo not drawn) ?
Pf growth 48h: inconclusive; Pf growth 96h: inconclusive; SARS PLP yeast: -4%; Shiga toxin inh: 12; Cycloheximide cs: -2; NS1 function inh: -4%

How did COc1ccc(Nc2nc(N3CCCCC3)c3ccccc3n2)cc1 do in these assays?
Pf growth 48h: 7.4µM*; Pf growth 96h: 4.7µM*; SARS PLP yeast: -15%; Shiga toxin inh: 37; Cycloheximide cs: 10; NS1 function inh: -207%

What do the screens show for `Cc1cccc(C(=O)Oc2ccccc2C2C[C@]3(C)CC(=O)NC3N2C(=O)c2cccc(C)c2)c1` (stereo partly drawn)?
Pf growth 96h: 5.9µM*; SARS PLP yeast: 6%; Shiga toxin inh: -7; Cycloheximide cs: -5; NS1 function inh: 11%

What do the screens show for `COc1ccc(NC(=O)CCOc2ccc(C)cc2)c(OC)c1`?
Pf growth 48h: -6%; Pf growth 96h: -29%; SARS PLP yeast: -2%; Cycloheximide cs: -1; NS1 function inh: -8%

Results for Cc1cc(OCC(=O)NCCO)ccc1Cl ?
Pf growth 48h: 8%; Pf growth 96h: 53%; SARS PLP yeast: 28%; Shiga toxin inh: 7; Cycloheximide cs: -3; NS1 function inh: 8%

Results for COc1ccc2nc3cc(Cl)ccc3c(Nc3ccc(O)c(CN4CCN(C)CC4)c3)c2c1 ?
NS1 function inh: -3%

Results for CCN(CC)C(=O)C(=O)Nc1ccc(Oc2ccccc2)cc1 ?
Pf growth 48h: 8%; Pf growth 96h: 0%; SARS PLP yeast: -2%; Shiga toxin inh: 78*; Cycloheximide cs: 24*; NS1 function inh: -1%

Results for CCCCn1c(=N)n(CC(O)COc2cccc(C)c2)c2ccccc21 (stereo not drawn) ?
Pf growth 48h: 7.4µM*; Pf growth 96h: inconclusive; SARS PLP yeast: -6%; Shiga toxin inh: -14; Cycloheximide cs: -7; NS1 function inh: -12%

What do the screens show for `CCOC(=O)Cn1nc(C)c2ccccc2c1=O`?
Pf growth 48h: 16%; SARS PLP yeast: 1%; Shiga toxin inh: 36; Cycloheximide cs: -3; NS1 function inh: 9%

Results for CNC(=O)C1=C(C)Nc2nc3ccccc3n2C1c1cccc(OC)c1 (stereo not drawn) ?
Pf growth 96h: 90%; SARS PLP yeast: 1%; Shiga toxin inh: -3; Cycloheximide cs: -2; NS1 function inh: 9%

What do the screens show for `Cc1c(C(=O)NCc2ccco2)sc2nc(-c3ccccc3)cn12`?
Pf growth 48h: inconclusive; Pf growth 96h: inconclusive; SARS PLP yeast: -14%; Shiga toxin inh: 66*; Cycloheximide cs: 54*; NS1 function inh: -210%

Results for COC(=O)c1cccc(NC(=O)CSc2nnc(C)o2)c1 ?
Pf growth 48h: 18%; Pf growth 96h: -4%; SARS PLP yeast: -1%; Shiga toxin inh: 22; Cycloheximide cs: 3; NS1 function inh: 2%

What do the screens show for `CCCOc1ccc(/C=N/NC(=O)c2nnn(-c3nonc3N)c2-c2cccs2)cc1OC`?
Pf growth 48h: 13µM*; Pf growth 96h: 12µM*; SARS PLP yeast: 3%; Shiga toxin inh: 23; Cycloheximide cs: 27; NS1 function inh: -5%
